Test results reported in PubChem BioAssay AID686978 (National Center for Advancing Translational Sciences (NCATS), 2013).
Hit rate of the full screen: of about 420,000 compounds, about 64,000 (15%) were called active. Roughly 27% stayed inconclusive and do not appear here. Calls come from the whole dose curve; as a rule, active = well fitted inhibition curve with a large enough effect; inconclusive = small, poorly fitted or top-dose-only effect; inactive = flat fitted curve, though single readings scatter. These entries were drawn from the full list. A call without a number means that no potency is given here.

Assay: qHTS for Inhibitors of human tyrosyl-DNA phosphodiesterase 1 (TDP1): qHTS in cells in absence of CPT; note: nearly all actives have a fitted effect of over 55% in size
Settings: DT40 Tdp1-/- hTDP1 cells, no CPT, ATP luminescence, 48 h; activity change, negative = growth inhibition: at 46.2 µM (top of the series)
Procedure, shortened: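 Compound effects on proliferation are scored in DT40 Tdp1-/-;hTDP1 cells in the absence of CPT. ATP levels (CellTiter-Glo luminescence) are recorded after a ≥48 hr, 37 °C incubation.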
Potency is the fitted concentration of half-maximal effect.

SMILES | Potency
Cc1ccc(N2C(=O)CC(N3CCSCC3)C2=O)c(C)c1 (stereo not drawn) | inactive
O=C(O)c1cc(S(=O)(=O)N(Cc2ccccc2)c2cccc(C(F)(F)F)c2)ccc1Cl | inactive
Cc1n[nH]c(=O)c2c1nnn2Cc1ccc(F)cc1 | inactive
O=C(Cc1ccc([N+](=O)[O-])cc1)NCCc1ccc2c(c1)OCO2 | inactive
O=C(O)c1cccc(N=NN2CCCCCC2)c1 | inactive
CCOC(=O)N1CCC(Nc2c(NCCCN3CCN(c4ccc(OC)cc4)CC3)c(=O)c2=O)CC1 | inactive
COc1ccc(OC)c(NC(=O)c2ccc3c(c2)C(=O)N(c2ccc(OC(C)=O)cc2)C3=O)c1 | inactive
O=C(Nc1ccccc1Cl)N1CCC(CN2CCCCC2)CC1 | inactive
CN(C)c1ccc(C2Nc3ccccc3C(=O)N2NS(=O)(=O)c2ccccc2)cc1 (stereo not drawn) | inactive
CCOC(=O)C(=CNNc1ccsc1C(=O)OC)C(=O)OCC | 10.3 µM (active)
CCOC(=O)[C@]12CCC=C1N(Cc1ccco1)C(=O)[C@H](CC(=O)N1CCSCC1)C2 | inactive
O=[N+]([O-])c1cccc(S(=O)(=O)N2CCCCCC2)c1 | inactive
CCCCC(=O)NCc1ccc(F)cc1 | inactive
Cc1cccc(C(=O)Nc2ccccc2-c2nnn(CC(=O)Nc3ccc4c(c3)OCCO4)n2)c1 | inactive
CC1CCCCN1S(=O)(=O)CCNC(=O)c1ccccc1 (stereo not drawn) | inactive
O=C1NC(=O)C2C1C(c1ccc([N+](=O)[O-])cc1)=NN2Cc1ccccc1 (stereo not drawn) | inactive
CCOCCCN(C)C1CCN(C(=O)c2oc3ccccc3c2NC(=O)Cc2cccc([N+](=O)[O-])c2)CC1 | inactive
CCc1ccc(N(CC(=O)Nc2sc3c(c2C(=O)OC)CCCC3)S(C)(=O)=O)cc1 | 23.1 µM (active)
COCC(C)n1c(C)cc(C(=O)CSc2cc(C)c3ccccc3n2)c1C (stereo not drawn) | 16.4 µM (active)
Cc1ccc(C(=O)N(CC(=O)NC2CCCC2)c2ccc(F)cc2)s1 | inactive
CC1(c2nnc(-c3ccncc3)o2)CC(c2cccnc2)=NO1 (stereo not drawn) | inactive
O=C(c1cc(-c2ccc(F)cc2)on1)N1CCN(c2ccc(F)cc2)CC1 | inactive
c1ccc(CCC2=NCCn3cccc32)cc1 | inactive
O=C1O/C(=C\c2ccc(O)cc2)C(O)=C1c1ccc(O)cc1 | inactive
O=C(CSc1oc(-c2ccccc2)nc1S(=O)(=O)c1ccc(Br)cc1)NC1CCCCC1 | inactive
CCOc1ccc(CN2CCCN(C)CC2)cc1 | inactive

SMILES | Potency
COc1ccccc1/C=N/Nc1nc(C)c(C(C)=O)s1 | inactive
CC1(Cc2ccccc2C#N)C(=O)Nc2ccc(-c3ccc4[nH]ccc4c3)cc21 (stereo not drawn) | 4.11 µM (active)
Cc1ccc(C)c(NC(=O)Cn2ccn(-c3ccc(F)cc3)c(=O)c2=O)c1 | inactive
CC(=O)Oc1ccc(N(C(C)=O)S(=O)(=O)c2ccc3ccccc3c2)cc1Br | inactive
Cn1c(SCC(=O)NC2CCCCC2)nnc1-c1cc2ccccc2o1 | inactive
CCNC(=O)C1(C)CCN(C(=O)c2ccccc2)C1 (stereo not drawn) | inactive
O=C1NS(=O)(=O)c2ccccc21 | inactive
O=[N+]([O-])c1ccccc1NCc1ccccc1Cl | inactive
COc1ccc(CNS(=O)(=O)c2cc(-c3cc(C)no3)ccc2C(C)C)cc1 | 0.731 µM (active)
O=C(O)c1ccccc1-c1ccccc1C(=O)NCc1cccnc1 | inactive
O=C1c2ccccc2C(=O)c2c1cccc2N1CCN(Cc2ccccc2)CC1 | 18.4 µM (active)
CCC(C)(NC(=O)c1ccccn1)C(=O)NC1CCCCC1 (stereo not drawn) | inactive
Cc1cc(C)c2c(-n3cccc3)c(C(=O)NNS(=O)(=O)c3ccc(F)cc3)sc2n1 | inactive
Cc1ccc(NC(=O)CSc2nnc(CNC(=O)c3ccccc3F)o2)cc1 | inactive
CN(CCc1ccccn1)C(=O)c1ccc(OC2CCN(Cc3ccccn3)CC2)cc1 | inactive
O=C(COC(=O)c1ccc2c(c1)OCCO2)NCc1ccccc1Cl | inactive
O=C(Nc1cccc(Cc2ccccc2)c1)Nc1ccc2nc([C@@H]3O[C@H](CO)[C@@H](O)[C@H](O)[C@H]3O)[nH]c2c1 | inactive
CCCCN1C(=O)/C(=C2/C=CC=CN2C)SC1=S | inactive
CCCCCCSc1nsc(N)n1 | inactive
O=C1N(c2ccc(Cl)cc2)C(c2ccc(Cl)cc2)N2CCCN12 (stereo not drawn) | inactive
Nc1cc(=O)nc(SCc2ccccc2)n1Cc1ccco1 | inactive
CC1CCN(c2ccc(C(=O)Nc3nnc(C4CC4)s3)cc2[N+](=O)[O-])CC1 | inactive
COc1cc(C(=O)N2CCN(S(=O)(=O)c3ccc(C(C)C)cc3)CC2)ccc1OCC(=O)N1CCOCC1 | inactive
COc1ccc(/C=C2\SC(=S)N(CCCC(=O)NC3CCCC3)C2=O)cc1OC | 16.4 µM (active)
COC(=O)c1ccc(C2CC(=O)Nc3cc(OC)c(OC)cc32)cc1 (stereo not drawn) | inactive
CC1C(=O)C(C)C(c2ccc(O)cc2)NC1c1ccc(O)cc1 (stereo not drawn) | inactive

SMILES | Potency
COc1cccc(NC(=O)c2ccccc2SC)c1 | inactive
COC(=O)CN(c1cccc(C(C)=O)c1)S(C)(=O)=O | inactive
OCCNc1nc2ccccc2n1-c1ncnc2sc3c(c12)CCC3 | 20.6 µM (active)
C=CCN(CC=C)C(=O)CN1C(=O)c2ccccc2C1=O | inactive
Cc1ccc(C(=O)NC(=S)Nc2ccc3[nH]c(=O)[nH]c3c2)cc1C | inactive
Cc1cc(C)c2c(=O)n3c(nc2c1)C(CC(C)C)NC(=O)c1cc2ccccc2cc1-3 (stereo not drawn) | 4.61 µM (active)
CC[C@]12c3[nH]c4ccc(OC)cc4c3CCN1C(=O)C(CC(=O)NCc1ccco1)C[C@@H]2C(=O)N1CCN(C(=O)C2CC2)CC1 (stereo partly drawn) | inactive
COc1ccc(C(C)(NC(C)=O)c2nc(-c3ccc(S(C)(=O)=O)cc3)cs2)cc1 (stereo not drawn) | inactive
O=C(NCCCN1CCOCC1)C1CCCN(S(=O)(=O)N2CCCCC2)C1 (stereo not drawn) | inactive
Cn1c(Cc2csc(N)n2)nnc1SC/C=C/c1ccccc1 | inactive
O=C(CC1N=C2c3ccccc3N=C(SCc3ccccc3Cl)N2C1=O)NCc1ccco1 (stereo not drawn) | inactive
O=C1NC(c2ccccc2)Oc2ccccc21 (stereo not drawn) | inactive
Cc1c(Cl)cccc1NC(=O)C1CCCN(c2ncnc3onc(C)c23)C1 (stereo not drawn) | 6.51 µM (active)
COc1ccc(NC(=O)c2ccco2)cc1NC(=O)c1ccc(C#N)cc1F | inactive
Cn1c(CCC(=O)Nc2ccccc2F)nnc1SCC(=O)Nc1ccccc1Cl | inactive
CCc1noc(C)c1C(=O)NCCN1Cc2cc(OC)ccc2OC(CC)C1 (stereo not drawn) | inactive
CC(OC(=O)c1cc2ccccc2o1)C(=O)Nc1ccc(N2CCOCC2)cc1 (stereo not drawn) | inactive
Cc1ccccc1NC(=O)C(C)c1ccc(-c2ccccc2)c(F)c1 (stereo not drawn) | 16.4 µM (active)
COc1ccc(N2CCN(C(=O)c3ccc4c(Cl)c5c(nc4c3)CCCC5)CC2)cc1 | 20.6 µM (active)
O=C(O)CCC(=O)Nc1ccc(OCC2CCCO2)cc1 (stereo not drawn) | inactive
CC(=O)Nc1ccc(S(=O)(=O)N2CCN(S(=O)(=O)c3cccs3)CC2)cc1 | inactive
O=C(CSc1nccn1Cc1ccc(Cl)cc1)NCc1ccccc1 | 29.1 µM (active)
O=C(O)c1c(NC(=O)N2CCCC2)sc2c1CCCC2 | inactive
CCCCOc1ccc(-c2ncc(C(=O)OCC)c(N)n2)cc1 | inactive
CN(CC(=O)Nc1c(Cl)cccc1Cl)C(=O)CC1OC(=O)c2ccccc21 (stereo not drawn) | inactive
O=C1C2(c3ccccc3)CN(CCCO)CC1(c1ccccc1)CN(CCCO)C2 | inactive

SMILES | Potency
Cc1ccc(Cl)cc1NC(=O)COC(=O)C1CCCCC1 | inactive
CC(C)c1ccc(Cc2nnc(NCCCO)[nH]c2=O)cc1 | inactive
NC(=O)c1ccsc1NC(=O)COC(=O)COc1ccc(C=O)cc1 | inactive
CCCCN1C(N)=NC[C@@H]1CC1CCCCC1 | 16.4 µM (active)
C=CCc1cccc2cc(C(=O)NC3CCCC3)c(=O)oc12 | inactive
Cc1cc(C)c(C2C3=C(Nc4c2c(C)nn4-c2ccccn2)c2ccccc2C3=O)c(C)c1 (stereo not drawn) | 8.2 µM (active)
Cc1cccc(C(=O)NCc2nnc(SC(C)C(=O)Nc3nnc(C)s3)n2C)c1 (stereo not drawn) | inactive
Cc1snc(SCc2c(F)cccc2Cl)c1C#N | inactive
O=C(C(Cl)Cl)N1CCN(c2ccccn2)CC1 | inactive
Cn1c(SCC(=O)Nc2nccs2)nnc1-c1cccnc1 | inactive
CCOC(=O)C1CCN(C(=O)CN2C(=O)c3cccnc3Oc3ccc(C)cc32)CC1 | inactive
Cc1cccc(C(=O)OCC(=O)NC(C)C2CC3CCC2C3)c1O (stereo not drawn) | 16.4 µM (active)
NS(=O)(=O)c1ccc2nc(NC(=O)CS(=O)(=O)c3ccc(F)cc3)sc2c1 | inactive
OC(COc1cccc(OCC(O)CN2CCCC2)c1)CN1CCCC1 (stereo not drawn) | inactive
O=C(CSc1ccccc1)Nc1nnc(/C=C/c2ccccc2)s1 | inactive
O=C(O)C1CCCCC1C(=O)Nc1ccc(Cl)cc1 (stereo not drawn) | inactive
O=C(NCc1ccccc1)C(=O)NCC(c1ccco1)S(=O)(=O)c1ccc(Cl)cc1 (stereo not drawn) | 18.4 µM (active)
Cc1ccc(Cl)cc1N1CCN(C(=O)c2cn(C)c3ccc(S(=O)(=O)N(C)C4CCCCC4)cc3c2=O)CC1 | inactive
CN(C)S(=O)(=O)c1ccc(C(=O)N(Cc2cccnc2)c2nc3c(F)cc(F)cc3s2)cc1 | inactive
CC1C(=O)N(Cc2ccccc2)c2ccccc2N1C(=O)c1ccccc1 (stereo not drawn) | 13 µM (active)
Cn1cc(CNC(=O)c2ccc(OC3CCN(Cc4ccccn4)CC3)cc2)cn1 | inactive
CCCc1ccc(C(O)c2ncc(-c3cccc(OC)c3)[nH]2)cc1 (stereo not drawn) | 20.6 µM (active)
C=CCNc1nc(Nc2ccc(Cl)cc2)nc(OC)n1 | inactive
CC1(C)OC2CC3C4CCC5=CC(=O)CCC5(C)C4(F)C(O)CC3(C)[C@]2(C(=O)CCl)O1 (stereo partly drawn) | inactive
CC1=NNC(=O)C1Cc1c(Cl)cccc1Cl (stereo not drawn) | inactive
